Screening data: PubChem, National Center for Advancing Translational Sciences (NCATS)
CHX counter: Cycloheximide Counterscreen for Small Molecule Inhibitors of Shiga Toxin | cell reporter, cycloheximide protein synthesis inhibition counterscreen | 300,000 compounds, 12% hits | max response, %; in the data active = max response mostly above about 13%, no sharp cut-off; inactive = mostly below about 14%; note: read at 38.3 µM for the half of the compounds with a filed dose; 0% is about no effect
Shiga inhibitor: A qHTS for Small Molecule Inhibitors of Shiga Toxin. inhibition, % at 38.7 µM. 290,000 compounds, 9.2% hits. Vero cells, Shiga toxin protein synthesis inhibition reporter; in the data active = inhibition mostly above about 28%, no sharp cut-off; inactive = mostly below about 43%; note: 0% is about no effect
Pf growth 48h: Primary qHTS for delayed death inhibitors of the malarial parasite plastid, 48 hour incubation. P. falciparum luciferase growth in erythrocytes, 48 h. Potency, µM (series often up to 28.7 µM), for the others: at the highest dose activity change, negative = inhibition, usual class: inhibitors. 310,000 compounds, 5.9% hits. AID 504832, 2011; note: potency is the fitted concentration of half-maximal effect; % is set by controls: 0 for no effect and ±100 for the full control effect
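Cell-based growth assay: transgenic P. falciparum expressing firefly luciferase, cultured in red cells within RPMI 1640 containing 0.5% w/v Albumax, 24 mM bicarbonate and gentamycin. A drop in luciferase activity indicates inhibition.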
Pf growth 96h: Primary qHTS for delayed death inhibitors of the malarial parasite plastid, 96 hour incubation; Potency, µM (top dose mostly 28.7 µM), without a hit: at the top dose activity change, negative = inhibition, usual class: inhibitors; P. falciparum luciferase reporter growth, 96 h; 320,000 compounds, 6.9% hits; note: potency is the fitted concentration of half-maximal effect; % is set by controls: 0 for no effect and ±100 for the full control effect
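Delayed-death screen, second-generation endpoint: infected erythrocytes, 2% hematocrit, 0.05% parasitemia final; 96 hours at 37 C, 5% CO2; luciferase detection reagent; luminescence decrease equals reduced growth.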
* marks the source's active call; other numbers are inactive results; i = inactive; ? = inconclusive; / = no result given; [ ] = remark or other dose. Only some compounds are listed: those with a hit (about 21% of all), similar ones and a draw of the others. Unless noted, calls come from the whole dose curve; as a rule, active = well fitted inhibition curve with a large enough effect; inconclusive = small, poorly fitted or top-dose-only effect, or another doubt; inactive = no such curve, though single readings can be large or run the other way.

SMILES | CHX counter | Shiga inhibitor | Pf growth 48h | Pf growth 96h
O=C1C=C(c2ccc(-c3ccccc3)c(F)c2)C[C@@H](c2ccc(F)cc2)C1 | / | / | ? | 0.0%
CN(C)C(C)(C)C#CCCCCC#CC(C)(C)N(C)C | -2.9 | -0.3 | ? | ?
COc1ccccc1CNC(=O)COC(=O)CCN=C1NS(=O)(=O)c2ccccc21 | / | / | 21.5% | 31.8%
Cc1ccc(S(=O)(=O)N(CC(=O)NCCC2=CCCCC2)Cc2ccccc2F)cc1 | 14.5 | -4.7 | ? | 11.7µM*
O=S(=O)(c1cccs1)N1CCN(Cc2nc3ccccc3s2)CC1 | 38.1* | 48.6* | ? | ?
Cc1ccc(S(=O)(=O)N2CCN(C(=O)c3ccccc3)C2)cc1[N+](=O)[O-] | 2.3 | 8.2 | -3.4% | -54.0%[1.15 µM]
CC(=O)NC(NC(=S)Nc1ccc(S(N)(=O)=O)cc1)C(Cl)(Cl)Cl (configuration not stated) | -2.0 | 16.0 | -8.2% | -13.2%
CC(=O)Nc1ccc(CC(=O)NCCC(c2ccccc2)c2ccccc2)cc1 | -0.7 | 22.0 | -32.7% | -14.8%
Cc1ccc2oc(Nc3nc(C)c(C)c(C)n3)nc2c1 | 36.7* | 88.2* | 187.0% | 112.1%
Clc1ccc(OCCSc2ncccn2)c(Br)c1 | 41.2* | 117.9* | 82.7% | 8.0%
O=C(c1cccs1)N1CCCC(c2nc3c(nnn3Cc3c(Cl)cccc3Cl)c(=O)[nH]2)C1 (configuration not stated) | -4.4 | -12.2 | 13.1µM* | ?
O=C1CCN(Cc2ccccc2)CCN1CCSc1ccccc1 | 41.6* | 41.0* | 125.3% | 146.6%
COc1cc(OC)cc(C(=O)N[C@H](C(=O)OCC(=O)c2ccc(F)cc2)C(C)C)c1 | 8.9 | 13.5 | -19.0% | 32.7%
C/C(=N\NC(=O)c1cc(C)oc1C)c1ccc2c(c1)OCO2 | 47.5* | 121.6* | 35.9% | 12.3%
COc1ccc(OC)c(-c2csc(CCn3nc(C)cc3C)n2)c1 | 3.3 | -5.9 | -10.1% | -1.9%
Cc1n[nH]c(C)c1CCCCOc1ccccc1F | 3.0 | 18.9 | 15.7% | 2.08µM*
CC(C)n1c(=O)n(CC(=O)NCC2CCCO2)c(=O)c2c3c(sc21)COC(C)(C)C3 (configuration not stated) | -3.0 | 1.0 | -4.5% | ?
COc1ccc(-n2ncc3c(NCCN4CCOCC4)ncnc32)cc1 | 34.0* | 46.5* | / | 102.5%
CN1CCN(Cc2c(O)ccc3occ(C(=O)c4ccccc4)c23)CC1 | 8.6 | 1.9 | ? | 10.9%
N#CC(C#N)=Cc1ccc(OC(=O)c2ccccn2)cc1 | 9.0 | 17.3 | 10.3% | 30.0%
COc1ccc(C2=NNC(c3cccs3)=Nc3ccc(OC)cc32)cc1 | 30.9* | 70.4* | ? | -17.2%
CCC(=O)NC(NC(=S)Nc1ccc(S(N)(=O)=O)cc1)C(Cl)(Cl)Cl (configuration not stated) | -1.0 | -3.3 | -6.4% | 2.08µM*
O=C(c1cc(-c2ccccc2)nc2ccccc12)N1CCc2ccccc2C1 | 6.1 | 12.1 | ? | ?
CC(Oc1cc2oc(=O)cc(-c3ccccc3)c2cc1Cl)C(=O)NCC1CCC(C(=O)O)CC1 (configuration not stated) | -2.8 | -1.3 | -4.6% | ?
CCOC(=O)c1sc2ncnc(N3CCN(C)CC3)c2c1C | 6.6 | -2.2 | 21.2% | 91.3%
SMILES | CHX counter | Shiga inhibitor | Pf growth 48h | Pf growth 96h
Cc1ccc(OCCSc2nc3ccccc3n2CC(=O)O)cc1 | 0.9 | 2.3 | 0.0% | 100.0%
CCOc1ccc(NC(=O)CCC(=O)NNS(=O)(=O)c2ccccc2[N+](=O)[O-])cc1 | 2.3 | 5.3 | -88.1% | 19.4%
CCCn1nc(NC(=O)c2cccs2)c2cc3ccccc3nc21 | 9.8 | 43.3 | ? | ?
COc1ccc(N(C(=O)c2cccnc2)S(=O)(=O)c2cc(OC)ccc2OC)cc1 | -3.7 | 6.6 | -16.2% | 1.2%
S=c1[nH]nc(CN2CCCCC2)n1Cc1ccccc1 | -4.2 | 10.3 | 3.7µM* | 2.2%
c1ccc2c(c1)CCN(c1nc3cc4c(cc3s1)OCCO4)C2 | 33.8* | 15.5 | 19.5% | /
O=S(=O)(Nc1nc2ccccc2nc1-[n+]1cccc(N=C([O-])c2ccccc2Cl)c1)c1ccccc1 | 10.8 | 3.6 | 8.28µM* | 8.28µM*
COc1ccc(CP(=O)(c2ccccc2)c2ccccc2)cc1 | -2.8 | 8.5 | ? | ?
O=C(Cc1ccc(Cl)cc1)Nc1ccc(-c2cc3ccccc3oc2=O)c(Cl)c1 | 8.4 | -5.5 | ? | 14.5%
CC(O)[C@H](NC(=O)C1(c2ccccc2)CCN(C(=O)OC(C)(C)C)CC1)C(=O)O (some centres not stated) | -7.0 | -17.5 | -9.4% | -10.7%
CCOc1ccccc1-n1c(SCC(=O)Nc2ccc(CC)cc2)nc2n[nH]c(C)c2c1=N | -4.4 | -9.3 | ? | ?
COC(=O)Cn1c(SCc2ccccc2)nc2ccccc21 | 18.5* | 48.4 | / | 31.4%
CC(C)(C)c1ccc(C(=O)NN2C(=O)CSC2=S)cc1 | 1.3 | 14.1 | 15.6% | 71.3%
COc1cc(/C=C2\CCc3c2nc2ccccc2c3C(=O)O)cc(OC)c1OC | 5.2 | 17.1 | 139.5% | 225.1%
COc1ccc2nc(N3CCCC(C(=O)NCCCN4C(C)CCCC4C)C3)sc2c1 (configuration not stated) | 20.2* | 39.9 | 22.3% | 21.0%
COc1cc(/C=N\NC(C)=O)ccc1OC/C=C/c1ccccc1 | -1.2 | -4.6 | ? | ?
COc1ccc(NC(=O)c2cncc(Br)c2)c(S(=O)(=O)N2CCOCC2)c1 | -1.7 | -14.7 | ? | 10.4µM*
O=C(Nc1ccc(Cl)cc1C(=O)NCC1CCCO1)c1ccc(Cl)cc1Cl (configuration not stated) | -1.3 | -1.4 | 8.28µM* | -12.9%
CCNc1nc(Cl)nc(NC2CCCCC2)n1 | 21.3* | / | 44.4% | 44.0%
COC(=O)C(C)Sc1nnc2n(-c3cccc(C)c3)c(=O)c3c4c(sc3n12)CCCC4 (configuration not stated) | -2.0 | 1.6 | 10.4µM* | 11.7µM*
CN(C)S(=O)(=O)c1cccc(NC(=S)N(CCC#N)Cc2cccnc2)c1 | -2.9 | -4.3 | -5.9% | 2.5%
